The full data set covers some 7,900 targets. This sample favours those with a hit. About 0.6% of all pairs of compound and target were hits. A number with no mark means an inactive call.
Experiments:
Assay in all cases: log2 fold change, soluble protein after heating vs DMSO (PISA); higher = thermal stabilisation; K562 cells, 10 uM, 30 min; active = over 0.2 and 3.5 SD of the protein, either way, in both replicates (recomputed)
IRAK-1-4 Inhibitor I = compound: C1COCCN1CCN2C3=CC=CC=C3N=C2NC(=O)C4=CC(=CC=C4)[N+](=O)[O-] [IRAK-1-4 Inhibitor I]
Procedure, shortened: (§1)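 For each measurement, 10 μM compound was applied for 30 min to K562 cells at 2×10^6 cells/mL. Aliquots were heated for 3 min across 48°C-58°C, pooled, and extracted in PBS with 0.5% NP-40 at 4°C; the supernatant after 21,000xg for 90 min was soluble protein. This was quantified by TMTpro 16plex LC-MS/MS with channel sums equalised, and thermal stability was reported relative to control samples from duplicates, on a log2 fold-change scale.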

ibrutinib = compound: C=CC(=O)N1CCC[C@@H](n2nc(-c3ccc(Oc4ccccc4)cc3)c3c(N)ncnc32)C1 [ibrutinib]
Procedure, shortened: as §1

[1] = compound: CC(=O)c1cnc2ccc(-c3cc(Cl)c(O)c(Cl)c3)nc2c1N[C@H]1CC[C@H](CN(C)C)CC1
Procedure, shortened: as §1

ralimetinib = compound: CC(C)(C)Cn1c(N)nc2ccc(-c3[nH]c(C(C)(C)C)nc3-c3ccc(F)cc3)nc21 [ralimetinib]
Procedure, shortened: as §1

[2] = compound: CC(C)(O)CC(=O)NCCn1ccc2ncnc(Nc3ccc(Oc4cccc(C(F)(F)F)c4)c(Cl)c3)c21
Procedure, shortened: as §1

[3] = compound: CC(C)C1=C2N=C(C=C(N2N=C1)NCC3=CC=CC=C3)NCCCCCCN
Procedure, shortened: as §1

[4] = compound: CC(C)C[C@@H](C=O)NC(=O)[C@H](CC(C)C)NC(=O)[C@H](CC(C)C)NC(=O)OCc1ccccc1
Procedure, shortened: as §1

pinometostat = compound: CC(C)N(C[C@H]1O[C@@H](n2cnc3c(N)ncnc32)[C@H](O)[C@@H]1O)[C@H]1C[C@@H](CCc2nc3cc(C(C)(C)C)ccc3[nH]2)C1 [pinometostat]
Procedure, shortened: as §1

[5] = compound: CC1=C(C(CC(=O)N1)C2=CC=C(C=C2)C(F)(F)F)C(=O)NC3=C(C=C4C(=C3)C=NN4)F
Procedure, shortened: as §1

[6] = compound: CC1=C(C2=C(C=C1)C(=O)C3=CC=CC=C3N2CCCN)C
Procedure, shortened: as §1

UniProt Q96AD5, sequence (Q96AD5 whole entry, looked up): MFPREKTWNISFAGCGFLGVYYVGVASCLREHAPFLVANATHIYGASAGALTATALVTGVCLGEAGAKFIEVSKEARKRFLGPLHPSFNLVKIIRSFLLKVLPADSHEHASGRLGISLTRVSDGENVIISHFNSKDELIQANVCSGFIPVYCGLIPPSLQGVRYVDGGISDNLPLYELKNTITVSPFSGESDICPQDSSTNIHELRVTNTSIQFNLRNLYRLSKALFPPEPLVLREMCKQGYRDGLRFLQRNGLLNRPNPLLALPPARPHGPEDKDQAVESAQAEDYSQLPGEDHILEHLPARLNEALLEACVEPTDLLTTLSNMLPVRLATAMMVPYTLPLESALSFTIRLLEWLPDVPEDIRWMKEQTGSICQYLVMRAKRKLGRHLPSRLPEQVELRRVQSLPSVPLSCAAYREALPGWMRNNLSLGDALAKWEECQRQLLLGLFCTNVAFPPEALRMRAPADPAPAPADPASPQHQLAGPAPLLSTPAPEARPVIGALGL
UniProt Q9NVM4, sequence (Q9NVM4 whole entry, looked up): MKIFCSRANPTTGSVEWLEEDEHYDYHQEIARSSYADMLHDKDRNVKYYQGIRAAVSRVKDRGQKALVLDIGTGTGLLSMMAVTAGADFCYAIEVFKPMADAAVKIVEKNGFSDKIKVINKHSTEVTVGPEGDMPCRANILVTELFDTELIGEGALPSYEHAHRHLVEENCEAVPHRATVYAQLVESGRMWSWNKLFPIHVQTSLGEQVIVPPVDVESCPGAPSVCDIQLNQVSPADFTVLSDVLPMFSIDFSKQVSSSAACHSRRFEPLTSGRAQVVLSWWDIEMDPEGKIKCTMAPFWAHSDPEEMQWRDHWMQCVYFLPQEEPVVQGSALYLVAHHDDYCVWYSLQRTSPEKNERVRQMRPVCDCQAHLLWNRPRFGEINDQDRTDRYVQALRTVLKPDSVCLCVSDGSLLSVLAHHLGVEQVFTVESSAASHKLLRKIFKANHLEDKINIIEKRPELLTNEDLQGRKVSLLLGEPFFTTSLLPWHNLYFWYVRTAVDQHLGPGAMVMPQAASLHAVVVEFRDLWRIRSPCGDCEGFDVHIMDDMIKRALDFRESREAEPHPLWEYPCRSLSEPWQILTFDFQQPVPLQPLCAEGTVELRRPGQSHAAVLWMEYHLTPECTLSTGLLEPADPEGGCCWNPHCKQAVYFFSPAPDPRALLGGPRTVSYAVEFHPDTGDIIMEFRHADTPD
UniProt O95453, sequence (O95453 whole entry, looked up): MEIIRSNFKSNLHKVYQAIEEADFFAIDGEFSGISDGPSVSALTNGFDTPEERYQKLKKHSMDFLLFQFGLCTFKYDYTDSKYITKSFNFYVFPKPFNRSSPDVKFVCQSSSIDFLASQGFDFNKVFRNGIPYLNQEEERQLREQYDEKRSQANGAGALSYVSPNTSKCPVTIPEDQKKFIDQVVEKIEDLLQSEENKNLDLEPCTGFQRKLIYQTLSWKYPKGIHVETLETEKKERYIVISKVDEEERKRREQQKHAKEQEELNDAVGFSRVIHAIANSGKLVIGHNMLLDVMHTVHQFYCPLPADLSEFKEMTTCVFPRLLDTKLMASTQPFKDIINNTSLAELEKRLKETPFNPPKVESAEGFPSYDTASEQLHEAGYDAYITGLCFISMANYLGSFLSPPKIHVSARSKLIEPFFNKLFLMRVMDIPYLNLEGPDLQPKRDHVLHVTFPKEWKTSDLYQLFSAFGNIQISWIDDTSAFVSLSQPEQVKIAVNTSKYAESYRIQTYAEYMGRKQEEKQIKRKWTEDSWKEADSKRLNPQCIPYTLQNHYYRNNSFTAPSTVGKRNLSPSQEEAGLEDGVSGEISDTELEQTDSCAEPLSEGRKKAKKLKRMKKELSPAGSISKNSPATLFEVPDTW
UniProt Q86T03, sequence (Q86T03 whole entry, looked up): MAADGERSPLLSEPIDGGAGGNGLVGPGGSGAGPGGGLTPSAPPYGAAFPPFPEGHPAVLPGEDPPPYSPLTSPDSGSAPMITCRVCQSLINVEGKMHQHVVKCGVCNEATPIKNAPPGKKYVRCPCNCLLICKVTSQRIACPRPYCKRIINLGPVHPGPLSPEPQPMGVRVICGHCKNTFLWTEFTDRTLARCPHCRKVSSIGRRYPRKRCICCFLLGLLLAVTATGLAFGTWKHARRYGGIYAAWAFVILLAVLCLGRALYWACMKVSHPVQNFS
UniProt Q99460, sequence (Q99460 whole entry, looked up): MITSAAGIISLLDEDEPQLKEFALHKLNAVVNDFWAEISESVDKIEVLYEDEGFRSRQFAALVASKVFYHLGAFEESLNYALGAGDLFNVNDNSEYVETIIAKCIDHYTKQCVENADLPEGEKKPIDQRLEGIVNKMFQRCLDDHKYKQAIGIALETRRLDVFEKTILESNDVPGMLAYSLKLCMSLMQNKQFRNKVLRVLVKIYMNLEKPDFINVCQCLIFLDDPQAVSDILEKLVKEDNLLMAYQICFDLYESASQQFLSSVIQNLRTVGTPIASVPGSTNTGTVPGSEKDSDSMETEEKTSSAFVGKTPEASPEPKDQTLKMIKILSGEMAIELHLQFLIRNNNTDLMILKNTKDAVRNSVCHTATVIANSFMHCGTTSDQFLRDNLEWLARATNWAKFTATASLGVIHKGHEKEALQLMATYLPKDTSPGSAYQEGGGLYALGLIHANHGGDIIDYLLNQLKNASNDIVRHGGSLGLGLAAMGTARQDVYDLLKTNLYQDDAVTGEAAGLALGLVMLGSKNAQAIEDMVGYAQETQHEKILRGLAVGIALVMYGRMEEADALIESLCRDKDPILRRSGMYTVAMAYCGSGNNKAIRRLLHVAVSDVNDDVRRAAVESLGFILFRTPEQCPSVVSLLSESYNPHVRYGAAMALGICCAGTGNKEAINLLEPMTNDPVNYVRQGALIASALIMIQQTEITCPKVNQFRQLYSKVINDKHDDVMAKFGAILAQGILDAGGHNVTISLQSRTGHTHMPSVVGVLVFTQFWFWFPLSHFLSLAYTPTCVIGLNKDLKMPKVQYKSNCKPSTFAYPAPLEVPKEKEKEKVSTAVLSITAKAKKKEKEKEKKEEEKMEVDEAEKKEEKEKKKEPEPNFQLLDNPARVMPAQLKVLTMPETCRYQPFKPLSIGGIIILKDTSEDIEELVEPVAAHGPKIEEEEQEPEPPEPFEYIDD
UniProt O15305, sequence (O15305 whole entry, looked up): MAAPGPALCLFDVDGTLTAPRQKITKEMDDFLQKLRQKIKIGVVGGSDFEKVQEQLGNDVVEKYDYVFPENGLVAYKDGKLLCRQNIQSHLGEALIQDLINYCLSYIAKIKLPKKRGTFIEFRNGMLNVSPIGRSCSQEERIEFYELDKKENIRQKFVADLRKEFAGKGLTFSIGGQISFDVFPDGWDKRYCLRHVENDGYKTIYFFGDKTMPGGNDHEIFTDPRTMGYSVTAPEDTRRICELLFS
UniProt Q16822, sequence (Q16822 whole entry, looked up): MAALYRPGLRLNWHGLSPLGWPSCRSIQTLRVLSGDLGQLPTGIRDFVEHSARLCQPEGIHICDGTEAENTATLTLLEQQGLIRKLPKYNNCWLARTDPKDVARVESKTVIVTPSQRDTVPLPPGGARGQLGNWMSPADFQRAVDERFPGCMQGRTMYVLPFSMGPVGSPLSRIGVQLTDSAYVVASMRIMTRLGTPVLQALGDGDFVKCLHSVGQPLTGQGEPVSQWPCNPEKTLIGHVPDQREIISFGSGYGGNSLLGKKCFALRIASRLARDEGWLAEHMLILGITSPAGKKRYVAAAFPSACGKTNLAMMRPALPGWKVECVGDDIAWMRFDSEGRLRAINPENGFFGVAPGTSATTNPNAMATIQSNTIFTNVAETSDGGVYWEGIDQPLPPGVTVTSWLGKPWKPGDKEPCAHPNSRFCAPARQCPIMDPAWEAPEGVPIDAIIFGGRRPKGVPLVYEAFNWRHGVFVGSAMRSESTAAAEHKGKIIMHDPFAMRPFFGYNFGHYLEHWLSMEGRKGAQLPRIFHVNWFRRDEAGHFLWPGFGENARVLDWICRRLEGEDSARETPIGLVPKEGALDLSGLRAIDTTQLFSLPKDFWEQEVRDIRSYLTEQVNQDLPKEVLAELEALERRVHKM
UniProt P62333, sequence (P62333 whole entry, looked up): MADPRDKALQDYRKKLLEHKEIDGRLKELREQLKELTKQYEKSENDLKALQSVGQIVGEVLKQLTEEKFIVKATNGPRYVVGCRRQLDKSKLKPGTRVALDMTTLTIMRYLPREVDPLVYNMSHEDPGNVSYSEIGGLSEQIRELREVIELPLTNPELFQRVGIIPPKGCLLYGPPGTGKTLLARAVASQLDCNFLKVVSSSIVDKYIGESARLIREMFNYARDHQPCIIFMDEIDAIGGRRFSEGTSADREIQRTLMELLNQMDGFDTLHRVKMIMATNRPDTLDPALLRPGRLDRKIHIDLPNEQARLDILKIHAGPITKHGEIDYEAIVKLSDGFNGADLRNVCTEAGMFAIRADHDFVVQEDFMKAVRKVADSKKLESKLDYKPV
UniProt Q15054, sequence (Q15054 whole entry, looked up): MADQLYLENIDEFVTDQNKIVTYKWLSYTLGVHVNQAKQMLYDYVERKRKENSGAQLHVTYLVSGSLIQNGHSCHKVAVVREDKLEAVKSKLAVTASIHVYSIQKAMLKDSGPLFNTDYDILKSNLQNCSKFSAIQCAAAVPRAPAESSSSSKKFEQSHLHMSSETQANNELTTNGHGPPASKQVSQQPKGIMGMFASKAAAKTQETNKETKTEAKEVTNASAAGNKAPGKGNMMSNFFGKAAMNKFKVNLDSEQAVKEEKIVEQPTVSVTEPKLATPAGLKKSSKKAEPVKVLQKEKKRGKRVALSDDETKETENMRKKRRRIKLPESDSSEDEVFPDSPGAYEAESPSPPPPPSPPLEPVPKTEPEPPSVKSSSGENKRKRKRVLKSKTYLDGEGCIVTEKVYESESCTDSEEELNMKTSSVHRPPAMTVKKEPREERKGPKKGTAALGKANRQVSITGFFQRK
UniProt Q96A00, sequence (Q96A00 whole entry, looked up): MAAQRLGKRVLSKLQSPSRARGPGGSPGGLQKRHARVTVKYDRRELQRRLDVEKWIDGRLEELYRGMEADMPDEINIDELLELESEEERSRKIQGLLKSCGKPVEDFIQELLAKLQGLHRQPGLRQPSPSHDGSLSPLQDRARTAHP

| Target | log2 fold change (IRAK-1-4 Inhibitor I) | log2 fold change (ibrutinib) | log2 fold change [1] | log2 fold change (ralimetinib) | log2 fold change [2] | log2 fold change [3] | log2 fold change [4] | log2 fold change (pinometostat) | log2 fold change [5] | log2 fold change [6] |
| --- | --- | --- | --- | --- | --- | --- | --- | --- | --- | --- |
| PARP1 (UniProt P09874) | -0.068 | -0.027 | -0.052 | 0.039 | 0.108 | -0.068 | 0.018 | -0.009 | -0.004 | 0.578 (active) |
| PI4K2A (UniProt Q9BTU6) | 0.01 | -0.018 | -0.026 | -0.072 | -0.062 | -0.158 | -0.002 | -0.024 | -0.005 | -0.006 |
| PMM2 (UniProt O15305) | 0.025 | -0.025 | 0.012 | -0.1 | 0.009 | 0.089 | -0.032 | -0.029 | 0.012 | -0.015 |
| PGGT1B (UniProt P53609) | 0.003 | -0.004 | -0.062 | -0.055 | 0.026 | -0.019 | 0.026 | -0.03 | 0.027 | -0.028 |
| PNPLA2 (UniProt Q96AD5) | -0.006 | 0.166 | -0.116 | -0.009 | 0.044 | -0.184 | 0.121 | -0.018 | -0.083 | -0.004 |
| PRMT8 (UniProt Q9NR22) | 0.045 | -0.004 | -0.012 | 0.098 | -0.014 | 0.001 | -0.073 | 0.026 | -0.027 | 0.101 |
| POLD3 (UniProt Q15054) | -0.013 | -0.01 | -0.043 | -0.001 | -0.114 | -0.357 (active) | -0.117 | -0.016 | -0.091 | 0.013 |
| PDCD2L (UniProt Q9BRP1) | -0.034 | -0.006 | 0.07 | 0.047 | -0.115 | 0.078 | 0.042 | 0.007 | 0.065 | 0.041 |
| PTPA (UniProt Q15257) | 0.016 | -0.027 | -0.003 | -0.02 | -0.022 | -0.01 | -0.028 | -0.044 | 0.016 | -0.011 |
| PSMB4 (UniProt P28070) | -0.021 | 0.006 | 0.044 | -0.008 | 0.045 | 0.065 | -0.043 | 0.03 | 0.013 | 0.018 |
| PSMD1 (UniProt Q99460) | -0.037 | -0.022 | 0.03 | 0.061 | 0.009 | 0.054 | -0.254 (active) | 0.023 | 0.028 | -0.004 |
| PYGL (UniProt P06737) | 0.004 | 0.033 | -0.143 | -0.038 | 0.055 | 0.068 | -0.031 | -0.007 | 0.019 | 0.021 |
| PARN (UniProt O95453) | 0.002 | -0.047 | -0.092 | -0.013 | -0.02 | -0.025 | 0.018 | -0.018 | 0.01 | 0.033 |
| PISD (UniProt Q9UG56) | -0.013 | -0.038 | -0.068 | 0.02 | -0.066 | 0.001 | 0.005 | -0.013 | -0.039 | 0.147 |
| POLR2G (UniProt P62487) | 0.001 | 0.078 | 0.329 (active) | -0.052 | -0.011 | 0.371 (active) | 0.012 | -0.044 | -0.053 | 0.268 |
| PUM1 isoform 3 (UniProt Q14671) | 0.004 | 0.02 | -0.097 | 0.013 | -0.022 | -0.059 | 0.02 | 0.023 | 0.006 | 0.063 |
| PSMD9 (UniProt O00233) | 0.033 | -0.005 | -0.003 | -0.029 | 0.003 | 0.069 | -0.015 | -0.039 | 0.017 | -0.004 |
| PAK4 (UniProt O96013) | 0.038 | -0.032 | 0.173 | -0.084 | 0 | 0.015 | 0.07 | 0.016 | -0.052 | 0.049 |
| PIP4P1 isoform 2 (UniProt Q86T03) | -0.011 | 0.003 | -0.002 | 0.003 | -0.004 | -0.329 (active) | 0.022 | -0.031 | 0.131 | -0.062 |
| PSMC6 (UniProt P62333) | -0.026 | 0 | 0.044 | 0.019 | 0.093 | 0.077 | -0.206 | 0.01 | 0.075 | -0.01 |
| PPP1R14A (UniProt Q96A00) | 0.041 | -0.01 | 0.036 | 0.218 | -0.009 | 0.126 | -0.122 | -0.065 | 0.01 | -0.073 |
| PRKCG (UniProt P05129) | 0.025 | -0.024 | -0.351 | 0.049 | -0.099 | -0.097 | 0.055 | 0.054 | 0.037 | 0.028 |
| PCK2 (UniProt Q16822) | -0.029 | 0.021 | -0.013 | -0.059 | -0.019 | 0.063 | 0.035 | -0.011 | -0.005 | 0.053 |
| PRMT7 (UniProt Q9NVM4) | 0.044 | -0.061 | -0.004 | -0.005 | 0.048 | -0.329 (active) | -0.033 | 0.074 | -0.022 | -0.065 |
| POLR2C (UniProt P19387) | -0.041 | -0.025 | 0.227 | 0.102 | 0.003 | 0.058 | 0.042 | 0.065 | -0.016 | -0.025 |
| PPID (UniProt Q08752) | -0.141 | -0.057 | -0.013 | 0.103 | -0.152 | -0.238 | 0.053 | 0.105 | -0.006 | 0.022 |
| POTEI (UniProt P0CG38) | -0.176 | 0.046 | 0.052 | 0.003 | 0.015 | 0.059 | -0.025 | -0.179 | 0.021 | 0.012 |
